Measurements reported in PubChem BioAssay AID1347142 (National Center for Advancing Translational Sciences (NCATS), 2019).
Results filed as inconclusive are left out. Activity calls are given as the source filed them. Calls come from the whole dose curve; as a rule, active = well fitted inhibition curve with a large enough effect; inconclusive = small, poorly fitted or top-dose-only effect; inactive = no such curve, though single readings can be large or run the other way.

The molecules below were run against N-terminal Xaa-Pro-Lys N-methyltransferase 1 (Homo sapiens) (UniProt Q9BV86) (assay: qHTS Assay for Inhibitors of N-terminal methyltransferase 1 (NTMT1): ThioGlo3 Assay Confirmatory Screen, Round 1.). Conditions: NTMT1 SAHH-coupled ThioGlo3 fluorescence, 30 min; series mostly up to 56.8 µM; activity change, negative = inhibition: at the top concentration.
Chain of N-terminal Xaa-Pro-Lys N-methyltransferase 1 (Homo sapiens) (Q9BV86 whole entry, looked up): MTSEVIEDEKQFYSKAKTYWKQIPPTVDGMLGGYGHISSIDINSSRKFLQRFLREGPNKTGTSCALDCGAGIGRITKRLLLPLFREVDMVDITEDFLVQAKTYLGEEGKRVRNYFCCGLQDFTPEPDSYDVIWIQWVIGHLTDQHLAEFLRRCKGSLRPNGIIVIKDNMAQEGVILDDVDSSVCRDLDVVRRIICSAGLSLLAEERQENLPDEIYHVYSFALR
Method in brief: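 Human NTMT1 at 125 nM was preincubated 1 min at room temperature with compounds at various concentrations or 1 uM RCC1-6 control. Substrate mix (100 uM SAM, 10 uM SAHH, 15 uM ThioGlo3) was added, and fluorescence (Ex 340/Em 450 nm) was read at start and after 30 min, normalized to background.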
Note: nearly all actives have a fitted effect of over 80% in size.
Potency is the fitted concentration of half-maximal effect.
Throughout, for activity change, negative = inhibition: 0% is about no effect.

SMILES	Potency	activity change, negative = inhibition
OCC1OC(n2cnc3c(NCc4ccco4)ncnc32)C(O)C1O (stereo unspecified)	19.2 µM (active)	–
COC1C(CO)OC(n2cnc3c(=O)[nH]cnc32)C1O (stereo unspecified)	–	-19% (inactive)
CCCCC#Cc1nc(NC)c2ncn([C@@H]3O[C@H](CO)[C@@H](O)C3O)c2n1 (stereo partly specified)	8.57 µM (active)	–
CCCN(C)CCCOc1cc2nc(N3CCCN(C)CC3)nc(NC3CCN(C)CC3)c2cc1OC	27.1 µM (active)	–
COc1cc2nc(N3CCOCC3)nc(NC3CCN(C)CC3)c2cc1OC	24.1 µM (active)	–
COc1cc2c(NC3CCN(C)CC3)nc(N3CCCN(C)CC3)nc2cc1OCCCN1CCOCC1	24.1 µM (active)	–
COc1cc2nc(N3CCN(C)CC3)nc(NC3CCCC3)c2cc1OC	24.1 µM (active)	–
Nc1ncnc2c1ncn2[C@@H]1O[C@H](C[C@@H](N)CC[C@H](N)C(=O)O)[C@@H](O)[C@H]1O	–	9.35% (inactive)
COc1cc2nc(N3CCCN(C)CC3)nc(NC3CCCCC3)c2cc1OC	27.1 µM (active)	–
COc1cc2nc(N3CCN(C(N)=O)CC3)nc(NC3CC3)c2cc1OC	27.1 µM (active)	–
COc1cc2c(NC3CCN(C4CCCCC4)CC3)nc(N3CCCCCC3)nc2cc1OCCCN1CCCCC1	24.1 µM (active)	–
COc1cc2c(NC3CCN(C)CC3)nc(N3CCCN(C)CC3)nc2cc1OCCCCCN	24.1 µM (active)	–
Nc1nc2c(ncn2[C@@H]2O[C@H](CO)[C@@H](O)[C@@H]2O)c(=O)[nH]1	–	3.06% (inactive)
Nc1ncnc2c1ncn2[C@@H]1O[C@H](CO)C[C@@H]1O	–	14% (inactive)
NC(=O)c1ccc[n+]([C@@H]2O[C@H](COP(=O)([O-])OP(=O)(O)OC[C@H]3O[C@@H](n4cnc5c(N)ncnc54)[C@H](O)[C@@H]3O)[C@@H](O)[C@H]2O)c1	–	-14.9% [at 18.9 µM] (inactive)
COc1cc2nc(N3CC[C@@H](N(C)C)C3)nc(NC3CC3)c2cc1OC	–	10.7% (inactive)
Nc1ncnc2c1ncn2[C@@H]1O[C@H](COP(=O)(O)OP(=O)(O)OP(=O)(O)OP(=O)(O)OC[C@@H]2O[C@H](n3cnc4c(N)ncnc43)[C@@H](O)[C@H]2O)[C@@H](O)[C@H]1O	–	-8.61% (inactive)
COc1cc2c(NC3CCN(C(C)C)CC3)nc(N3CCCCC3)nc2cc1OCCOCCN(C)C	27.1 µM (active)	–

SMILES	Potency	activity change, negative = inhibition
Nc1ncnc2c1ncn2[C@@H]1O[C@H](COP(=O)(O)OP(=O)(O)OP(=O)(O)OP(=O)(O)OC[C@@H]2O[C@H](n3cnc4c(N)ncnc43)[C@@H](O)C2O)C(O)[C@H]1O (stereo partly specified)	–	15.1% (inactive)
COc1cc2c(NC3CCN(C4CCCCC4)CC3)nc(N3CCCN(C)CC3)nc2cc1OCCCN1CCCCC1	24.1 µM (active)	–
CCNC(=O)[C@H]1O[C@H](n2cnc3c(N)nc(NCCc4ccc(CCC(=O)O)cc4)nc32)[C@@H](O)[C@@H]1O	–	-29.2% (inactive)
COc1cc2nc(N3CCN(C)CC3)nc(NC3CCN(Cc4ccccc4)CC3)c2cc1OC	24.1 µM (active)	–
COc1cc2c(NC3CCN(C)CC3)nc(N3CCCN(C)CC3)nc2cc1OCCN(C)C	21.5 µM (active)	–
Nc1ncnc2c1[nH]c(=S)n2C1OC(CO)C(O)C1O (stereo unspecified)	17.1 µM (active)	–
CSc1ncnc2c1ncn2C1OC(CO)C(O)C1O (stereo unspecified)	–	10.2% (inactive)
Nc1nc(Cl)nc2c1ncn2[C@@H]1O[C@H](CO)C(O)[C@H]1O (stereo partly specified)	–	-5.53% (inactive)
COCCCCOc1cc2nc(N3CCCN(C)CC3)nc(NC3CCN(C)CC3)c2cc1OC	24.1 µM (active)	–
COc1cc2c(NC3CCN(C(C)C)CC3)nc(N3CCCN(C(C)C)CC3)nc2cc1OCCCN1CCCC1	27.1 µM (active)	–
C[S+](CC[C@H](N)C(=O)O)C[C@H]1O[C@@H](n2cnc3c(N)ncnc32)[C@H](O)[C@@H]1O (stereo partly specified)	inactive	–
Nc1ncnc2c1nc(Cl)n2[C@@H]1O[C@H](CO)[C@@H](O)[C@@H]1O	–	6.13% (inactive)
C[C@H](Cc1ccccc1)Nc1ncnc2c1ncn2[C@@H]1O[C@H](CO)C(O)[C@H]1O (stereo partly specified)	–	19.6% (inactive)
OCC1OC(n2cnc3c(=S)nc[nH]c32)C(O)C1O (stereo unspecified)	13.6 µM (active)	–
COc1cc2c(NC3CCN(C)CC3)nc(N3CCCN(C)CC3)nc2cc1OCCCN1CCCC1	27.1 µM (active)	–
CCN(c1cc(C#CCN2CCOCC2)cc(C(=O)NCc2c(C)cc(C)[nH]c2=O)c1C)C1CCC(N(C)CCOC)CC1 (stereo unspecified)	–	1.3% (inactive)
COc1cc2nc(N3CCN(C)CC3)nc(NC3CC3)c2cc1OC	27.1 µM (active)	–
COc1cc2nc(N3CCN(C)CC3)nc(NC(C)C)c2cc1OC	21.5 µM (active)	–
